Measurements reported in PubChem BioAssay (Tox21).
Results filed as inconclusive are left out. Active and inactive are the calls of the source. Calls come from the whole dose curve.

How the values were obtained:
[1] = molecular target: Acetylcholinesterase (Homo sapiens) (UniProt P22303); test: Acetylcholinesterase (AChE) small molecule antagonists: colormetric cell-based qHTS assay (AID 1347395); note: nearly all actives have a fitted effect of over 30% in size
In short: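 AChE inhibition read colorimetrically via DTNB–thiocholine in SH-SY5Y cells. Compound 30 min, substrate 90 min, both 37 C.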

[2] = molecular target: Acetylcholinesterase (Homo sapiens) (UniProt P22303); test: Acetylcholinesterase (AChE) small molecule antagonists: enzyme-based qHTS assay (AID 1347397); settings: Potency: AChE enzyme activity inhibition; outcome: AChE enzyme activity inhibition; note: nearly all actives have a fitted effect of over 55% in size
In short: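 Absorbance-based detection of thiocholine with DTNB served as the read-out. Recombinant human AChE was exposed to compound for 30 min at RT before a 10 min RT incubation with acetylthiocholine.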

[3] = molecular target: Acetylcholinesterase (Homo sapiens) (UniProt P22303); test: Acetylcholinesterase (AChE) small molecule antagonists: fluorescence cell-based qHTS assay (AID 1347398); settings: Potency: AChE activity; outcome: AChE activity; note: nearly all actives have a fitted effect of over 50% in size
In short: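 Fluorimetric cell-based assay: intact SH-SY5Y cells, 30 min compound preincubation at 37 C, acetylthiocholine substrate with thiol probe Thiolite Green, 40 min RT development, fluorescence 490/520 nm.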

[4] = molecular target: Acetylcholinesterase (Homo sapiens) (UniProt P22303); test: Acetylcholinesterase (AChE) small molecule antagonists: enzyme-based qHTS assay with human liver microsomes (AID 1347399); settings: Potency: qHTS inhibition; outcome: qHTS inhibition; note: nearly all actives have a fitted effect of over 60% in size
In short: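 Recombinant human AChE (50 mU/mL in the enzyme mix) and human liver microsomes (0.25 mg/mL final) were preincubated with compound and NADPH (0.25 mg/mL final) for 30 min at 37 C. Acetylthiocholine/DTNB was then added; thiocholine was read colorimetrically after 10 min at room temperature.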

Measured: Potency

Acetylcholinesterase (Homo sapiens), sequence (P22303 whole entry, looked up): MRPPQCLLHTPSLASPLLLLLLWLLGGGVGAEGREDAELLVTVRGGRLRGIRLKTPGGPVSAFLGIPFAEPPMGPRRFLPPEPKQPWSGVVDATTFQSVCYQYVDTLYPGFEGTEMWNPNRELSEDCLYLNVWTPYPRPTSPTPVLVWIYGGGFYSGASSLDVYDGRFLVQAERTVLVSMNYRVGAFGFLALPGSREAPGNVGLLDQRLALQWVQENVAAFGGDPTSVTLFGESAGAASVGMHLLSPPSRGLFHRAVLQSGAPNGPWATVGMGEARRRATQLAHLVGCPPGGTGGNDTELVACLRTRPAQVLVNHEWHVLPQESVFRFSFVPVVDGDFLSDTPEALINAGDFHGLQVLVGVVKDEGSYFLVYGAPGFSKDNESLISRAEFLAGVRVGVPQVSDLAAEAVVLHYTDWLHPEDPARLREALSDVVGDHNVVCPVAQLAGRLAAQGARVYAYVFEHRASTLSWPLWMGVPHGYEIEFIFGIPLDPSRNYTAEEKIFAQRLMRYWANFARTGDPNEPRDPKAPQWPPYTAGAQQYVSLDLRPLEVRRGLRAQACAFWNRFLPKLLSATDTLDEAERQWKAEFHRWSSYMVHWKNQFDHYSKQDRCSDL

CCCCCc1ccc(N)cc1
inactive: [1] | [2] | [3] | [4]

CCOC(=O)[C@H](CCc1ccccc1)N[C@@H](C)C(=O)N1Cc2cc(OC)c(OC)cc2C[C@H]1C(=O)O
inactive: [1] | [2] | [3] | [4]

C#CC(O)CCCCC (stereo unspecified)
inactive: [1] | [2] | [3] | [4]

NNC(=O)CCCCC(=O)NN
inactive: [1] | [2] | [3] | [4]

Cc1c[nH]c(=S)[nH]c1=O
inactive: [1] | [2] | [3] | [4]

O=C(O)C(=O)Cc1c[nH]c2ccccc12
inactive: [1] | [2] | [3] | [4]

CC(C)(COC(=O)c1ccccc1)COC(=O)c1ccccc1
inactive: [1] | [2] | [3] | [4]

O=C(CCCCCCC(=O)Nc1ccccc1)NO
inactive: [1] | [2] | [3] | [4]

CCCCN(CCCC)C(C(N)=O)c1ccc(OC)cc1 (stereo unspecified)
inactive: [1] | [2] | [3] | [4]

CN(C)CCOCCO
inactive: [1] | [2] | [3] | [4]

CC(=O)N[C@@H](CC(C)C)C(=O)O
inactive: [1] | [2] | [3] | [4]

OCCCS
inactive: [1] | [2] | [3] | [4]

CN(C)CCN(C)CCO
inactive: [1] | [2] | [3] | [4]

CCCCCCOC(=O)NC(=N)c1ccc(NCc2nc3cc(C(=O)N(CCC(=O)OCC)c4ccccn4)ccc3n2C)cc1
inactive: [1] | [2] | [3] | [4]

Nc1nc(-c2ccccc2)cs1
inactive: [1] | [2] | [3] | [4]

O=C1OC(=O)C2CCCCC12 (stereo unspecified)
inactive: [1] | [2] | [3] | [4]

CC(N=C(NC#N)Nc1ccncc1)C(C)(C)C (stereo unspecified)
inactive: [1] | [2] | [3] | [4]

COc1cc(-c2nc(NC(=O)c3cc4cc(C)cc(C)c4n3CC(=O)O)sc2CCC2CCCCC2)c(OC)cc1Cl
inactive: [1] | [2] | [3] | [4]

O=C(O)c1cc(N=Nc2ccc([N+](=O)[O-])cc2)ccc1O
inactive: [1] | [2] | [3] | [4]

CCOC(=O)CCc1ccccc1
inactive: [1] | [2] | [3] | [4]

CCOC(=N)CC(=O)OCC
inactive: [1] | [2] | [3] | [4]

O=C(/N=N/C(=O)OCc1ccccc1)OCc1ccccc1
inactive: [1] | [2] | [3] | [4]

OC1(c2ccc(Cl)cc2)CCNCC1
inactive: [1] | [2] | [3] | [4]

CN1CCN(C2=Nc3ccccc3Oc3ccc(Cl)cc32)CC1
inactive: [1] | [2] | [3] | [4]

COc1ccc(C(=O)c2ccc(OC)cc2O)c(O)c1
inactive: [1] | [2] | [3] | [4]

CCCCCCCCCCCCCCCC
inactive: [1] | [2] | [3] | [4]

CCO[Si](OCC)(OCC)OCC
inactive: [1] | [2] | [3] | [4]

CC(CCc1ccc2c(c1)OCO2)NN (stereo unspecified)
inactive: [1] | [2] | [3] | [4]

CC1C2CC(CC2C2CCCC(O)C2)C1(C)C (stereo unspecified)
inactive: [1] | [2] | [3] | [4]

COc1ccccc1N1CCN(CC(O)COc2cc(OC)c(OC)c(OC)c2)CC1 (stereo unspecified)
inactive: [1] | [2] | [3] | [4]

CCN(CC)CCNC(=O)COc1ccc(Cl)cc1
inactive: [1] | [2] | [3] | [4]

CCC1(C)NC(=O)NC1=O (stereo unspecified)
inactive: [1] | [2] | [3] | [4]

CCOC(=O)C(=O)c1csc(NC=O)n1
inactive: [1] | [2] | [3] | [4]

CCCCC/C=C/CC1CC(=O)OC1=O (stereo unspecified)
inactive: [1] | [2] | [3] | [4]

CCOc1ccccc1O
inactive: [1] | [2] | [3] | [4]

Oc1cccc(Nc2ccccc2)c1
inactive: [1] | [2] | [3] | [4]

CC1=CC(=O)[C@H]2C[C@@H]1C2(C)C
inactive: [1] | [2] | [3] | [4]

CCc1cc(Cc2cc(CC)c(N)c(CC)c2)cc(CC)c1N
inactive: [1] | [2] | [3] | [4]

C=CC(=O)OCCn1c(=O)n(CCOC(=O)C=C)c(=O)n(CCOC(=O)C=C)c1=O
inactive: [1] | [2] | [3] | [4]

CCOC(=O)CC(C)O (stereo unspecified)
inactive: [1] | [2] | [3] | [4]

CCC(C)(CCC(C)C)C(=O)O (stereo unspecified)
inactive: [1] | [2] | [3] | [4]

COc1nc(C)nc(Cl)c1NC1=NCCN1
inactive: [1] | [2] | [3] | [4]

CC(CN=Cc1ccccc1O)N=Cc1ccccc1O (stereo unspecified)
inactive: [1] | [2] | [3] | [4]

CCCCCCOC(=O)c1ccccc1O
inactive: [1] | [2] | [3] | [4]
